Results published in the supplement of paper PMC3334620.
Over roughly 33,000 sequences, “E-score (-0.5 to 0.5)” has its median near -0.016; the highest 2% begin near 0.32. Shown is part of a subset that was picked to be rich in the highest values.

Each sequence was assayed against T1, Stp1 (UniProt B3LFK1) (assay: PBM E-score (8-mer binding enrichment) (E-score (-0.5 to 0.5)); higher = stronger / more preferred TF binding). Conditions: protein concentration: 200 nM; construct: GST-full length.
T1 sequence: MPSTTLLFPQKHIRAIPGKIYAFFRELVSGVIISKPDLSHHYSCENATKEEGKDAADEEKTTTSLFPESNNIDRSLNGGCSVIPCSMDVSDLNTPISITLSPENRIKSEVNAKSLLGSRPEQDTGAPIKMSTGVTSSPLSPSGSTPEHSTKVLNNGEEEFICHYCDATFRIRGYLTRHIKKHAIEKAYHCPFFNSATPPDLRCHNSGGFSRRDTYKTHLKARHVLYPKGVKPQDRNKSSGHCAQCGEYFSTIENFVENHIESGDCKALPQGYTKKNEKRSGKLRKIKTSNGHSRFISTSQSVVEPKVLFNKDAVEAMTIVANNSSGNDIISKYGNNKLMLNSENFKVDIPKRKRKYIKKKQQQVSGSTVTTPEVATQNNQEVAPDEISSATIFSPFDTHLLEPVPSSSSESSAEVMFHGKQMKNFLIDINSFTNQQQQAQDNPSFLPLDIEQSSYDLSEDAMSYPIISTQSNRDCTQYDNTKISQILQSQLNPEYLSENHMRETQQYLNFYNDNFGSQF
Summary of the method: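 Using PURExpress in vitro transcription/translation, GST-tagged yeast transcription factors were made in full-length or DNA-binding-domain form. These were applied at about 100-200 nM to double-stranded universal all-10-mer Agilent arrays, and bound protein was detected with fluorescent anti-GST. Scans were normalised with masliner before the Universal PBM Analysis Suite assigned E-scores to ungapped eight-base words pooled with their reverse complements.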

Row | Sequence | PBM E-score
1 | ATACAGCC | -0.0239
2 | CAGTACGC | -0.111
3 | CAGCGCCC | 0.188
4 | ACCAAACA | 0.201
5 | CCCAATCA | -0.0533
6 | AGCGGCAC | 0.457
7 | ACTACGGA | -0.0355
8 | ATGGCGAC | 0.0528
9 | ATTACGGC | 0.341
10 | GACCAACC | -0.152
11 | CCCTCTTC | -0.308
12 | AACGCCGC | 0.47
13 | AAGAACCA | -0.0227
14 | AGTCCTTG | -0.0837
15 | ACAACGAT | 0.00545
16 | GGCCGTGA | 0.126
17 | AGAGAGTC | -0.173
18 | CCCTTTCC | -0.11
19 | AATGTGCG | 0.18
20 | GTACACGA | 0.136
21 | AGGGCGCA | 0.205
22 | CCAAACTA | -0.0843

Row | Sequence | PBM E-score
23 | AGAATAAC | -0.00738
24 | CCTACATC | -0.191
25 | ACCCTGAG | -0.216
26 | AACCGCCC | -0.149
27 | AGCGCGAA | 0.0676
28 | GCCGTGAA | 0.361
29 | GATGCGCC | 0.194
30 | GGCAAAAA | 0.388
31 | AGCCGCCC | 0.11
32 | ACGCGGCG | 0.488
33 | CACGGTCC | -0.109
34 | GCCGCCTA | 0.185
35 | CTAGCCGA | -0.0941
36 | CCCGCGCC | 0.297
37 | CTGGAAAG | -0.15
38 | AAGCGGAT | -0.0611
39 | CTATATAG | -0.0268
40 | AGGCTGTA | 0.0388
41 | CGCCGTAG | 0.465
42 | CTTATGGA | -0.0787
43 | ACGGCGGG | 0.289
44 | AGGCAATA | 0.227

Row | Sequence | PBM E-score
45 | ATGGCATA | 0.226
46 | CCAGCGGC | 0.256
47 | TCGTACAA | 0.157
48 | CATACTTA | -0.00908
49 | CCCTCGTA | -0.0643
50 | AGGCGCTG | 0.311
51 | CGGCGAGC | 0.307
52 | AAGGAGAA | -0.131
53 | ACGAGGGA | -0.0556
54 | CGGCGGAA | 0.328
55 | AGTTGAGG | -0.0375
56 | ATGCCGAA | 0.311
57 | TTCAACAA | 0.167
58 | GGCGCAAA | 0.406
59 | ATCTACAC | 0.0776
60 | ATATGCCG | 0.347
61 | CCGGCTCC | -0.129
62 | AAGGCACT | 0.323
63 | AGCCGCCA | -0.122
64 | GCGCCTCC | 0.293
65 | CGGGCATA | -0.155
66 | ACATGGCC | 0.147

Row | Sequence | PBM E-score
67 | CGAACGTA | -0.0114
68 | GATTTGCC | 0.219
69 | GCGCCTTA | 0.399
70 | CCCGTGCC | 0.33
71 | AAGCCGTC | 0.296
72 | GCCGGCGC | 0.346
73 | ACCGCGGG | 0.0822
74 | AGGCATTA | 0.228
75 | GGACTACC | -0.286
76 | AACCCGCA | -0.00015
77 | AGGCTCTC | -0.137
78 | CACGCCGC | 0.417
79 | ACGGCAGC | 0.406
80 | CGGCCTTC | 0.322
81 | AGTGGGGC | -0.231
82 | ACGGCGAT | 0.479
83 | CATCGCCG | 0.375
84 | CGGCGACC | 0.203
85 | GGGAGACC | -0.355
86 | AGGCGTAG | -0.0223
